# Test results published in PubChem BioAssay (NCI).
# This is part of a sample that, as a whole, favours compounds with a hit. Of some 79,000 tested, about 15% had one in any assay. Values without a mark were called inactive. Active and inactive are the calls of the source. No stated cut-off is given here; in the data, active means growth inhibition above about 70%; inactive means the rest.
# What was measured:
# [1] = NCI Yeast Anticancer Drug Screen. Data for the rad50 strain (AID 155);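 further: 0% = growth of vehicle-only cultures of the same strain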; conditions: S. cerevisiae rad50 strain growth inhibition, stronger effect = higher value
# In short: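 Genetically altered yeast (DNA repair pathway); compound treatment; growth inhibition vs vehicle ctrl.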
# [2] = NCI Yeast Anticancer Drug Screen. Data for the mec2-1 strain (AID 157); conditions: S. cerevisiae mec2-1 strain, stronger effect = higher value
# In short: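 Cells of the genetically defined mec2-1 yeast strain are incubated with test compound. Inhibition of growth is calculated against vehicle-treated controls.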
# [3] = NCI Yeast Anticancer Drug Screen. Data for the sgs1 mgt1 strain (AID 161);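 further: 0% = growth of cultures given vehicle only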; conditions: S. cerevisiae sgs1 mgt1 strain, stronger effect = higher value
# In short: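 Genetically altered yeast, compound exposure, growth inhibition relative to vehicle.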
# [4] = NCI Yeast Anticancer Drug Screen. Data for the cln2 rad14 strain (AID 165);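 further: 0% = growth equal to vehicle treated cultures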; conditions: S. cerevisiae cln2 rad14 strain, stronger effect = higher value
# In short: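 The screen exposed genetically defined yeast (cln2 rad14) to test compounds and scored growth inhibition relative to vehicle-treated controls.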
# [5] = NCI Yeast Anticancer Drug Screen. Data for the bub3 strain (AID 167); conditions: S. cerevisiae bub3 mutant strain, stronger effect = higher value
# In short: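 Yeast carrying a defined mutation is treated with each compound, and growth is compared with that of vehicle-exposed cells to give inhibition.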
# [6] = NCI Yeast Anticancer Drug Screen. Data for the mlh1 rad18 strain (AID 175); conditions: S. cerevisiae mlh1 rad18 strain growth inhibition, stronger effect = higher value
# In short: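 Compound-treated yeast growth, normalised to vehicle controls. Strain bears defined DNA repair mutations.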
# [7] = at 5.0 µM (retest, dose inferred, filed as 0.5)
# [8] = at 50.0 µM (retest, dose inferred, filed as 5.0)
SMILES,"growth inhibition [1, 7]","growth inhibition [1, 8]",growth inhibition ([1]; at 50.0 µM),"growth inhibition [2, 7]","growth inhibition [2, 8]",growth inhibition ([2]; at 50.0 µM),"growth inhibition [3, 7]","growth inhibition [3, 8]",growth inhibition ([3]; at 50.0 µM),"growth inhibition [4, 7]","growth inhibition [4, 8]",growth inhibition ([4]; at 50.0 µM),"growth inhibition [5, 7]","growth inhibition [5, 8]",growth inhibition ([5]; at 50.0 µM),"growth inhibition [6, 7]","growth inhibition [6, 8]",growth inhibition ([6]; at 50.0 µM)
Cc1cc(C(=O)CBr)c(CN2C(=O)c3ccccc3C2=O)c(=O)n1C,17%,98% (active),63.3%,49%,99% (active),12.3%,25%,99% (active),74.3% (active),11%,98% (active),2%,18%,98% (active),31.2%,64%,99% (active),38%
COc1ccc(OC2OC(COC(c3ccccc3)(c3ccc(OC)cc3)c3ccc(OC)cc3)C(O)C(O)C2O)cc1 (configuration not stated),4%,98% (active),97.5% (active),-10%,98% (active),97% (active),9%,69%,98.1% (active),11%,98% (active),97.6% (active),4%,99% (active),95.5% (active),-11%,98% (active),96.7% (active)
CC1(C)CNCC(C)(OCc2ccccc2)C(=O)NC(C)(C)CNCC(C)(OCc2ccccc2)C(=O)N1 (configuration not stated),-6%,-19%,-1.9%,-15%,-8%,-3.4%,-8%,7%,-20.9%,-15%,-5%,31.5%,-10%,3%,-68.2%,-10%,6%,-10.4%
Cc1ccc(C(=O)CCCN2CCOCC2)c(C)c1,13%,46%,77.5% (active),5%,30%,38.8%,27%,57%,58.8%,29%,63%,50.5%,30%,69%,73.8% (active),5%,43%,72.8% (active)
CCCCCCCCCC[N+](C)(C)CCC[N+](C)(C)CCCCCCCCCC,42%,93% (active),89.5% (active),20%,88% (active),91.2% (active),37%,98% (active),88.3% (active),32%,88% (active),78.2% (active),31%,95% (active),62.6%,31%,89% (active),61.8%
O=[N+]([O-])/C(C=Nc1ccccc1)=C/Nc1ccccc1,-17%,51%,71.5% (active),-10%,33%,67.3%,2%,46%,83.5% (active),-6%,48%,37.5%,16%,73% (active),31.6%,-15%,83% (active),76.6% (active)
CCOC(=O)c1cccc(C)c1C(=O)c1ccc(C)cc1C,3%,66%,38.9%,4%,79% (active),79.3% (active),0%,-36%,47.3%,6%,-1%,-9.5%,-4%,24%,82.8% (active),-2%,41%,59.6%
CC1CCN(c2cc(-c3cc4ccccc4o3)oc(=O)c2C#N)CC1,7%,1%,66.5%,2%,3%,56.7%,3%,0%,68.5%,7%,-1%,33.1%,2%,-1%,39.9%,-5%,3%,74.7% (active)
Cc1ccc(NC(Nc2ccc(C)cc2C)=C(/C=C(\Cl)[N+](=O)[O-])[N+](=O)[O-])c(C)c1,99% (active),97% (active),96.6% (active),99% (active),97% (active),96.1% (active),99% (active),97% (active),95.5% (active),98% (active),93% (active),93.2% (active),99% (active),97% (active),96% (active),99% (active),96% (active),96.3% (active)
